According to the supplement of paper PMC6555819:

Experiments:
Test in all cases: PBM binding z-score (relative to random genomic background probes); higher = stronger binding; sequences stand for … in GC…GCGATTGACAGCGTAGAATGAAGG
[1] = test system: RARb homodimer (NR concentration 270 nM)
Outline: (§1)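 Custom Agilent 4×180K protein-binding microarrays carried double-stranded probes, each with a 34-nt variable region. These regions held direct-repeat seeds, single-nucleotide variants, half-site ablations and random human genomic background sequences. Ligand-free nuclear receptor dimers were incubated on the arrays for 1 h, antibodies against each partner (one per run) detected binding, and scanned fluorescence was regression-normalized. Binding z-scores take the random background probes as reference.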

[2] = test system: RARg:RXRa (NR concentration 270 nM, RXRa partner concentration 90 nM)
Outline: as §1

[3] = test system: RARg homodimer (NR concentration 270 nM)
Outline: as §1

[4] = test system: RXRa DBDmut IVT, anti-RXR (DBD mutation: RXRa K156A/R161A, NR concentration 90 nM)
Outline: as §1

[5] = test system: RXRa homodimer (NR concentration 180 nM)
Outline: as §1

[6] = test system: THRa:RXRa (NR concentration 90 nM, RXRa partner concentration 90 nM)
Outline: as §1

[7] = test system: THRa homodimer (NR concentration 90 nM)
Outline: as §1

[8] = test system: VDR homodimer (NR concentration 270 nM)
Outline: as §1

Sequence | PBM binding z-score [1] | PBM binding z-score [2] | PBM binding z-score [3] | PBM binding z-score [4] | PBM binding z-score [5] | PBM binding z-score [6] | PBM binding z-score [7] | PBM binding z-score [8]
TCATATATGTAAAAGGTGAAAGTCGGTGTGGTAA | 1.67 | 1.18 | 0.788 | 1.48 | 1.79 | 1.36 | 0.104 | 0.0436
AGAATGAGGTTATAAGTAGATCAGGGAAGAAAGT | 0.89 | 1.35 | 0.794 | 1.41 | 2.12 | 2.1 | 0.689 | 1.09
ATCGCAAGGTCGAAGGTGAGTATACCCACCCGAA | 1.17 | 2.67 | 2.23 | 0.978 | 2.93 | 2.12 | -0.0109 | 0.489
AGAATGAGGTTACGAAAGATCAGGGAAACGCTTG | 0.671 | 2.26 | 1.68 | 1.11 | 2.73 | 2.89 | 0.487 | 0.194
ACAATGAGGTTAAGATCAGGGAAACAGAATACAT | 0.906 | 2.33 | 1.7 | 1.33 | 2.53 | 2.51 | 0.954 | 0.941
CGTCCAAGGTCAAGGTCAGTTAAAGAGACTCGAA | 5.26 | 6.92 | 7.72 | 3.68 | 6.66 | 4.4 | 3.3 | 3.29
TCTGCAAGGTCAACGATGGTCAGCTAATCTGCTA | 4.58 | 6.12 | 6.75 | 2.83 | 5.75 | 4.24 | 2.36 | 1.62
TCATATAGGTAAACAGGTGCAAGTCCGTAAGTTA | 0.278 | 0.453 | 0.0324 | 1.32 | 1.27 | 0.672 | 0.416 | 1.14
ACTAGCAGGCCCAGTTTGGGTCACTCAAACAAAG | 1.42 | 0.324 | 0.28 | -0.882 | 0.398 | 1.72 | 0.659 | -0.243
GCAGACAGGTGAAACGTAGGTAACTCAGGGTGGC | 0.622 | 0.956 | 0.393 | -0.48 | 0.858 | 1.2 | -0.606 | -0.684
GGAACGAGGGCAAAGTTGATAACATCTGTCGACG | 1.21 | 2.19 | 1.97 | 2.93 | 1.93 | 1.27 | -0.123 | 1.42
TCTGTTAGGTCAACGATGGTCAGCTAATCTGCTA | 3.65 | 4.38 | 4.93 | 1.61 | 3.2 | 3.73 | 2.76 | 0.727
CTCGAAAGGTTGGTTGAGGTGAGTATACGGATAA | 1.12 | 0.599 | 0.684 | 0.251 | 0.502 | 4.42 | 1.82 | 0.513
ACTCGGAGAACAAAGGTCAGAGCTACGCCAGTGA | 4.39 | 4.46 | 3.88 | 0.505 | 4.55 | 2.76 | 0.0239 | 0.553
CCTAGTTGGTAAGGAGGTCACACACCGGATATGA | 3.85 | 3.75 | 3.06 | 0.539 | 4.06 | 3.44 | 2.35 | 2.37
GCTTACGGGTCAAAGCTTATAGCATGAATAGAAT | 2.29 | 4.92 | 4.8 | 2.48 | 5.91 | 2.12 | -0.718 | 0.809
GCGACTGGGGCAAAGCAGGTTACCGTAAGGTTGG | 1.14 | 0.477 | 0.183 | -0.47 | 0.234 | 3.15 | -0.142 | -0.434
CCGACTGGGGAAAAGGTTACCATACTCAGTACGA | 1.79 | 1.37 | 0.901 | 0.237 | 1.86 | 1.05 | -0.101 | 0.0305
GCATATAGGCAATACAAGGTGAAAGTCCGATTGT | 0.688 | 0.477 | 0.305 | 0.168 | 0.621 | 3.17 | 0.6 | -0.0976

Sequence | PBM binding z-score [1] | PBM binding z-score [2] | PBM binding z-score [3] | PBM binding z-score [4] | PBM binding z-score [5] | PBM binding z-score [6] | PBM binding z-score [7] | PBM binding z-score [8]
TCATATAGGTAAAAGGTGAGAGTCGGTGTGGTAA | 1.5 | 1.39 | 0.67 | 1.49 | 2.55 | 1.26 | 0.546 | 0.255
CCGACTGGGGCATAAGCTTACCATAAGCCAGCCC | -0.773 | -0.376 | -0.313 | 0.074 | -0.312 | -0.645 | -1.06 | -0.947
CCATACAGGTGAAAGGTAACTCAGTCTGGTACGC | 0.92 | 1.41 | 0.917 | 0.261 | 2.32 | 1.08 | 0.069 | -0.101
ATATGTAGGTTAAGGGGCATTCAGGTTGGTTCGC | 2.06 | 1.58 | 1.19 | 1.17 | 1.85 | 1.82 | 1.46 | 2.03
TGTCAAAGTTCAAAGGTATCGTAAGTATCCACAC | 3.71 | 5.75 | 6.26 | 4.47 | 6.28 | 2.56 | -0.19 | 4.53
CCTGCTGGGCCAAGGTCATTGATCAGTCAAAGCA | 3.19 | 3.79 | 2.93 | 1.26 | 3.54 | 3.49 | 2.22 | 2.48
CGTCCCAGGTCAATGCTAGGTCAGTGAAAGCATT | 4.23 | 6.41 | 5.01 | 1.99 | 3.1 | 4.25 | 2.99 | 1.74
CAAACGAGGGCATGAGTTGATAGCAAATGCCGAT | 0.782 | 1.53 | 1.79 | 2.13 | 1.29 | 1.56 | -0.234 | 1.62
TCGAGCAGGTTACCAATGGGGCATTCAGCTTTCT | 0.557 | 1.36 | 0.389 | -0.436 | 0.616 | 0.235 | -0.786 | -0.843
GCTTGTTGGTCAGTAAAAGGTCACACACCGGTCG | 5.37 | 5.53 | 4.67 | 0.545 | 5.16 | 3.5 | 2.15 | 1.68
GCAGACAGGTGAAACGAAGGTAACTCAGGGTGGC | 0.36 | 1.1 | 0.315 | -0.588 | 0.938 | 1.42 | -0.157 | -0.798
GTACCTAGGTGAATAGGTCGTTGATGAGTAGGCG | 1.12 | 1.85 | 0.79 | -0.37 | 1.24 | 1.08 | -0.182 | 0.0472
ATCTCTAGGAAAAGATAGTTCAGTGAATGCAAAT | 0.679 | 0.447 | 0.556 | 0.143 | 0.0291 | 0.206 | -0.344 | 0.566
GCTATTAGTTGATAGGGCAACCGAATGATTCTCG | 0.604 | 0.208 | 0.649 | 0.36 | 0.26 | -0.111 | -0.518 | 0.0585
TATACAGGGTCAAAGGCCAGTGTACGAATGTCGA | 3.45 | 5.7 | 5.08 | 2.97 | 7.04 | 3.57 | 0.905 | 2.75
AGAATGAGGTTACCAAAGATTAGGGAAACGCTTG | 0.628 | 1.99 | 1.59 | 0.929 | 2.53 | 2.69 | 0.581 | 0.29
TAGCCTAGGTCATGGGCGAGTATACCACGCGAAC | 2.97 | 4.08 | 4.15 | 0.379 | 3.57 | 3.11 | 1.11 | 0.339
CGAACCAGGTCAAGGACAGTGAATCTCCGCACGC | 3.09 | 3.99 | 4.33 | 2.23 | 3.47 | 3.82 | 2.79 | 1.05
CCTGCTAGGTCAATAGTCAGCTAAAGCAGCTCGC | 2.18 | 3.06 | 3.91 | 1.56 | 1.42 | 1.74 | 0.258 | -0.379

Sequence | PBM binding z-score [1] | PBM binding z-score [2] | PBM binding z-score [3] | PBM binding z-score [4] | PBM binding z-score [5] | PBM binding z-score [6] | PBM binding z-score [7] | PBM binding z-score [8]
ATACCAAGGTGATCGTGTGGTCGTTGATACTAAC | 0.584 | 0.298 | 0.273 | 0.0966 | 0.296 | 0.959 | 0.536 | 0.0513
GCTAGCTGGCCATTTGGGTCACTCAATGACGGGC | 1.49 | 0.332 | 0.89 | -0.667 | 0.339 | 1.22 | 0.32 | -0.66
GCTTTCGGGTCAAAGGTTATAGCATGAATAGAAT | 3.37 | 7.01 | 5.04 | 2.52 | 9.55 | 4.61 | 2.14 | 2.16
GCTGCTAGGTCAACTGATGTTCAGCTAAAGCTCG | 3.45 | 4.37 | 5.51 | 1.81 | 2.95 | 2.89 | 1.02 | 0.0528
ATCGAAAGGTCGAGGCGAGTATAGAGAAAGGGAA | 1.95 | 3.9 | 3.91 | 0.625 | 4.19 | 1.83 | -0.512 | 0.276
AGAATGAGGTTAAAATCAGGGAAACAGAATACAT | 0.545 | 1.94 | 1.31 | 1.51 | 2.62 | 2.4 | 0.43 | 0.808
TGAATGAGGGTAAAGATCAGGGAACGTGGCGTCG | -0.018 | 0.443 | 0.391 | -0.234 | 1.07 | 0.432 | -0.386 | -0.201
CCGACTGGGGCAAAGGGTACCATACTCAGTACGA | 0.849 | 0.946 | 0.506 | -0.546 | 0.731 | 0.31 | -0.963 | 0.0229
CCTACTAGGTCATGGTCAGCTAATCTACAGTATG | 3.34 | 3.79 | 4.21 | 1.37 | 2.66 | 2.87 | 1.53 | 0.776
TCTGCTGGGTCAGTTGGTCAGCTAACGAGCTGCC | 2.12 | 2.77 | 2.99 | 0.212 | 1.06 | 0.669 | -0.537 | -0.562
CCTAGTGGGCCATTCAGAGGTCATTGATCATATG | 3.74 | 4.53 | 3.07 | 0.957 | 3.76 | 3.08 | 1.34 | 3.53
ACTTATGGGTCAACGAGGTTATAGCACGCGTATA | 3.67 | 5.04 | 5.1 | 1.92 | 5.18 | 3.79 | 1.03 | 2.82
AGAGACAGGTGAGTGAAGGTAACTCAGCTGGACG | 0.498 | 0.327 | 0.547 | -0.787 | 0.592 | 1.75 | 0.04 | -0.14
GCTGCTAGGTCAACGGATGGTCAGCTAAAGCTCG | 3.51 | 4.98 | 5.24 | 1.17 | 2.82 | 2.51 | 0.887 | 0.0371
CGTCCAAGGTCAAAGGTCAGTGACGAGATGACGG | 5.47 | 8.79 | 8.22 | 3.93 | 10.5 | 4.85 | 2.69 | 3.54
CCGACTGCGGCAAAGGTTACCATACTCAGTACGA | 2.07 | 1.43 | 1.07 | 0.531 | 2.46 | 1.33 | 0.0326 | 0.183
TCTTGTAGATTAAGCAGGTTAAGAAAGCCTGAGT | 0.394 | -0.0145 | -0.457 | 0.673 | 0.377 | 0.509 | -0.386 | 0.113
ACTAACGGGTCAACGAGGTTATAGCACGCGTATA | 3.41 | 5.03 | 4.5 | 1.94 | 5.17 | 3.81 | 1.03 | 3.56
